The text below walks through data of PubChem BioAssay (NCATS).

Inconclusive results are not listed. Where a call stands in place of a potency, no number is given. Calls of active or inactive are those of the source. The call rests on the fitted dose curve; in most records, active means well fitted curve in the direction sought with a large enough effect; inconclusive means small, poorly fitted or top-dose-only effect, or another doubt; inactive means no such curve, though single readings can be large; an effect the other way counts as inactive or inconclusive.
Potency means the concentration at half of the fitted maximal effect.

The nature of the first experiment: qHTS of pediatric cancer cell lines to identify multiple opportunities for drug repurposing: Confirmatory screen for RD cells (AID 1347124).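 Further: cells exposed to compound for 48 h before viability readout; nearly all actives have a fitted effect of over 65% in size.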 The note with it: RD rhabdomyosarcoma cell viability; series mostly up to 45.9 µM. In outline: (§1)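 Cells (500-1,000/well) in growth media were settled 5 h at 37 degrees C, then given compounds for 48 h. Viability was read as CellTiter-Glo luminescence. Primary runs used MIPE at 11 points (0.78 nM-46 µM) and NPC at 8 points (0.59 nM-46 µM); follow-ups used 11 points.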
Background: qHTS replaces the single test concentration by a dilution series.
For `CO[C@H]1C=CC=C(C)C(=O)NC2=CC(=O)C(NCCN(C)C)=C(C[C@@H](C)C[C@H](OC)[C@@H](O)[C@@H](C)C=C(C)[C@@H]1OC(N)=O)C2=O`, the Potency result is “inactive”.

Consider `O=c1[nH]cnc2c1ncn2[C@H]1CC[C@@H](CO)O1`, for which the Potency entry is “inactive”.

With `COc1ncc(-c2ccc3nccc(-c4ccnnc4)c3c2)cc1NS(=O)(=O)c1ccc(F)cc1F`, the Potency result was “inactive”.

For the compound `O=C(O)CCC1CCC(c2cc(F)ccc2F)(S(=O)(=O)c2ccc(Cl)cc2)CC1` (stereo unspecified), the Potency entry is “inactive”.

For the compound `CC[C@@H]1C=C(C)C[C@H](C)C[C@H](OC)[C@H]2O[C@@](O)(C(=O)C(=O)N3CCCC[C@@H]3C(=O)O[C@H](C(C)=C[C@@H]3CC[C@H](Cl)[C@H](OC)C3)[C@H](C)[C@@H](O)CC1=O)[C@H](C)C[C@H]2OC`, the Potency entry was “inactive”.

On to `O=C(O)c1ccc(-c2cc3cccnc3c(-c3ccc4nonc4c3)n2)cc1`, for which the Potency was 7.37 µM (active).

For the compound `CCCCCCCCCCCC1=C(O)C(=O)C=C(O)C1=O`, the Potency result is “inactive”.

For the compound `CC(=NNC(=S)N1CCC1)c1ccccn1`, the Potency entry was “inactive”.

Turning to `O=C1NC(=O)C(=Cc2ccc3c(c2)OC(F)(F)O3)S1`, the Potency result is “inactive”.

For `O=C(O)c1ccc(-c2c[nH]c3ncc(-c4ccccc4)cc23)cc1C1CCCC1`, the Potency entry was “inactive”.

A further experiment is described as follows: qHTS of pediatric cancer cell lines to identify multiple opportunities for drug repurposing: Confirmatory screen for Rh18 cells (AID 1347125). Further: nearly all actives have a fitted effect of over 55% in size. The note with it: Rh18 rhabdomyosarcoma cells, viability; series mostly up to 45.9 µM. In outline:
as §1
Regarding `CO[C@H]1C=CC=C(C)C(=O)NC2=CC(=O)C(NCCN(C)C)=C(C[C@@H](C)C[C@H](OC)[C@@H](O)[C@@H](C)C=C(C)[C@@H]1OC(N)=O)C2=O`, the Potency was 1.85 µM (active).

Turning to `C=C1C(=O)[C@@]23C(CC[C@@H]1[C@H]2O)[C@@]12CO[C@]3(O)[C@@H](O)[C@@H]1C(C)(C)CC[C@@H]2O` (stereo partly specified), the Potency is 14.7 µM (active).

Turning to `COc1ncc(-c2ccc3nccc(-c4ccnnc4)c3c2)cc1NS(=O)(=O)c1ccc(F)cc1F`, the Potency was 0.104 µM (active).

As to `O=C(O)CCC1CCC(c2cc(F)ccc2F)(S(=O)(=O)c2ccc(Cl)cc2)CC1` (stereo unspecified), the Potency was 29.3 µM (active).

Take `CC(=O)Oc1cc2c(s1)CCN(C(C(=O)C1CC1)c1ccccc1F)C2` (stereo unspecified): the Potency entry is “inactive”.

On to `CCCCCCCCCCCC1=C(O)C(=O)C=C(O)C1=O`, for which the Potency entry was “inactive”.

On to `CNC1CCC(N(Cc2cccc(-c3ccncc3)c2)C(=O)c2sc3c(F)ccc(F)c3c2Cl)CC1` (stereo unspecified), for which the Potency result is “inactive”.

`CC(=NNC(=S)N1CCC1)c1ccccn1`: the Potency result was “inactive”.

On to `O=C1NC(=O)C(=Cc2ccc3c(c2)OC(F)(F)O3)S1`, for which the Potency entry is “inactive”.

In the case of `Cc1[nH]c(C=C2C(=O)Nc3ccc(S(=O)(=O)Cc4c(Cl)cccc4Cl)cc32)c(C)c1C(=O)N1CCC[C@H]1CN1CCCC1`, the Potency was 26.1 µM (active).

Take `O=C(O)c1ccc(-c2c[nH]c3ncc(-c4ccccc4)cc23)cc1C1CCCC1`: the Potency entry was “inactive”.
